DRD3 antagonist: blocks the human D3 dopamine receptor | max response, negative = inhibition, % | P35462 | D3R cells, DiscoveRx beta-arrestin luminescence, antagonist mode; active compounds read low | 360,000 compounds, 2.5% hits; in the data active means max response below about -50%; inconclusive means no clear call, values can overlap the other calls; further: on the % scale 0 is the no-effect control and ±100 the full control effect
Target sequence (P35462 whole entry, looked up): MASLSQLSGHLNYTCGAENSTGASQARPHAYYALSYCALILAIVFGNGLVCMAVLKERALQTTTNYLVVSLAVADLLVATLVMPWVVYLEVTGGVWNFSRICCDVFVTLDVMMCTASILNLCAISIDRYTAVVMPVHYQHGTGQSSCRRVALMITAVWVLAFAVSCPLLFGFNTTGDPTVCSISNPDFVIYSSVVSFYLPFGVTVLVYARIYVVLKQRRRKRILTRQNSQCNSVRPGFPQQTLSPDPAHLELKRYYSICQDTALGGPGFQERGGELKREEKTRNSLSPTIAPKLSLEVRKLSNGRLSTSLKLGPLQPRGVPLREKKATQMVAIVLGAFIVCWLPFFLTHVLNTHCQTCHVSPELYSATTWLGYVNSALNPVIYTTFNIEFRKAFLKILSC
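Cells plated overnight at 1500 cells/well, then exposed to library compounds with dopamine controls for 90 minutes at 37 degrees C. DiscoveRx reagent added for 30–60 minutes at room temperature; luminescence read, quantitative HTS format.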
PTAP TSG101 blk: blocks PTAP/TSG101 interaction to inhibit HIV-1 budding | Q99816 | Fluorescence polarization, FITC-PTAP peptide / Tsg101 binding | Potency, µM (doses to about 115 µM), without a hit: at the highest dose activity change, negative = inhibition, usual class: inhibitors | 340,000 tested, under 10 active; active means well fitted inhibition curve with a large enough effect in the main read-out, with a control signal flat, not every such curve was filed as active; inconclusive means small, poorly fitted or top-dose-only effect, or effect the other way, or a change in a side signal; inactive means no such curve, though single readings can be large or run the other way; further: potency means the concentration at half of the fitted maximal effect; % of control where 0% means no effect
Target sequence (Q99816 whole entry, looked up): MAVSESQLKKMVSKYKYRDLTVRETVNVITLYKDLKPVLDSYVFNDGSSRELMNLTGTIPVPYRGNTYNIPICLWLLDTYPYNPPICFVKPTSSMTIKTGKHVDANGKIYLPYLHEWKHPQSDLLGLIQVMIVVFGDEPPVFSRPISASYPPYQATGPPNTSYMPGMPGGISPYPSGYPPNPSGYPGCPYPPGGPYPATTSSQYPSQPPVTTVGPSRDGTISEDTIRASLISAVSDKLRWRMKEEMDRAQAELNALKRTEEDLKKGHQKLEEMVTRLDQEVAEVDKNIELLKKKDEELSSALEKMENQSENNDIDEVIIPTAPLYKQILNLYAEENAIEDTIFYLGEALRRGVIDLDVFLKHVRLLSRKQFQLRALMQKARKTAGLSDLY
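Steps: Tsg101 binding domain dispensed (10 uM final), compounds pinned in DMSO, FITC-labeled PTAP-motif peptide added (50 nM final); after 20 min binding at room temperature, polarization measured.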
Mm-Cpn inhibitor: blocks the Methanococcus maripaludis chaperonin Mm-Cpn; Potency, µM (highest dose often 76.9 µM), without a hit: at the top dose activity, negative = inhibition, usual class: inhibitors; 330,000 compounds, 0.031% hits; purified Mm-Cpn ATPase, ADP Transcreener TR-FRET; active means well fitted inhibition curve with a large enough effect; inconclusive means small, poorly fitted or top-dose-only effect; further: potency means the concentration at half of the fitted maximal effect; on the % scale 0 is the no-effect control and ±100 the full control effect; nearly all actives have a fitted effect of over 80% in size
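TR-FRET (320 nm excitation; 590 and 665 nm emission) reports ADP made from 10 uM ATP by 25 nM enzyme; compounds were preincubated 10 min, reaction run 30 min, both at 37°C.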
DRD3 agonist: D3 dopamine receptor (human) agonism | P35462 | D3R DiscoveRx beta-arrestin cells, luminescence, 90 min | max activation, % | 410,000 compounds, 0.58% hits | AID 652048; in the data active means max activation above about 30%; further: 0% is about no effect
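Agonist mode: compounds and dopamine controls were applied to plated cells for 90 min at 37 degrees C after an overnight attachment at 1500 cells/well. Luminescent read-out followed 30 - 60 minutes at room temperature with DiscoveRx detection reagent.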
Rango dissoc inh: inhibitors of RanGTP-induced Rango-importin beta complex dissociation; O95149+P62826; Biochemical FRET Rango-importin beta, RanGTP-induced dissociation; Potency, µM (doses to about 46.1 µM), for inactives: top-dose activity change, negative = inhibition; 340,000 compounds, 0.071% hits; further: potency means the concentration at half of the fitted maximal effect; % of control where 0% means no effect; nearly all actives have a fitted effect of over 45% in size
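Quantitative HTS using a FRET biosensor: 0.1 uM Rango, 0.25 uM importin beta, 0.6 uM Ran, 2 mM GTP, 0.2 uM RCC1 final, PBS with DTT, Tween-20 and BSA. Post-read taken 45 min after Ran addition.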
Rango complex inh: prevents formation of the Rango-importin beta complex; Q14974; Rango CFP/YFP FRET sensor + importin beta, 45 min; Potency, µM (top dose mostly 92.2 µM), for inactives: at the top dose inhibition of complex formation; 340,000 compounds, 0.031% hits; AID 540263;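 further: potency means the concentration at half of the fitted maximal effect; 0% = DMSO wells and 100% = buffer wells lacking importin beta; nearly all actives have a fitted effect of over 15% in size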
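FRET biosensor (snurportin 1 IBB flanked by EYFP and cerulean), 50 nM, with compound 5 min, then 0.125 microM importin beta in PBS, 1 mM DTT, 0.02% Tween-20, 0.1% BSA. CFP/YFP ratio read after 45 min at room temperature; pre-read flags interference.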
* = called active by the depositor; ? = inconclusive; . = no result shown. The list is not random: actives were taken first. Their share in the collection is about 2.9%. Unless noted, the call rests on the fitted dose curve.

SMILES	DRD3 antagonist	PTAP TSG101 blk	Mm-Cpn inhibitor	DRD3 agonist	Rango dissoc inh	Rango complex inh
Cc1ccccc1C1c2[nH]c3ccccc3c2C[C@H]2C(=O)N(C3CCN(Cc4ccccc4)CC3)CC(=O)N12 (stereo partly specified)	.	.	-2.5%	.	.	.
CO[C@@H]1[C@H](OC(=O)/C=C/C=C/C=C/C=C/C(=O)O)CC[C@]2(CO2)[C@H]1[C@@]1(C)O[C@@H]1CC=C(C)C	.	.	.	-15.4	.	.
Cn1cc(/C=C2/SC(=O)N(CC(=O)Nc3ccc4c(c3)OCO4)C2=O)c2ccccc21	-84.1*	1.4%	-0.8%	0.2	?	?
CCCCCCCCOC(=O)c1cc([N+](=O)[O-])c(Sc2ncnc3nc[nH]c23)c([N+](=O)[O-])c1	-54.7*	?	.	-11.7	14.9%	9.0%
CCCN1C(=O)C(=O)c2cc(Cl)ccc21	-73.7*	-4.6%	-1.0%	-34.8	21.0%	3.0%
O=C(NC(NC(=S)Nc1c(Cl)cc(Cl)cc1Cl)C(Cl)(Cl)Cl)OCc1ccccc1 (stereo unspecified)	-76.1*	-2.3%	1.1%	1.4	0.4%	0.3%
C=C1C(=O)C23C(O)C1CCC2C12CCCC(C)(COC(C)=O)C1C(O)C3(O)OC2 (stereo unspecified)	-95.0*	-1.3%	.	-13.4	-4.1%	1.9%
COc1ccc(OC)c(NC2=NC3(CCCC3)N=C(N)N2)c1	-57.6*	-5.8%	-1.1%	-4.9	2.6%	0.0%
CCCCOC(=O)c1ccc(NC(=S)NC(=O)c2c(Cl)cnn2C)cc1	-85.0*	0.5%	0.0%	-2.7	-1.3%	-1.8%
Cc1ccc(S(=O)(=O)NN2C(=O)c3ccccc3NC2c2ccccn2)cc1 (stereo unspecified)	-8.9	-3.7%	-3.1%	10.0	8.8%	0.8%
CC1CCN(C(=O)c2ccc(SCc3ccccc3F)c([N+](=O)[O-])c2)CC1	?	0.5%	-0.2%	-11.0	13.1%	-2.5%
COc1ccc(OC)c(CNC(=O)c2ccc(Sc3ccc(Cl)cc3)c(NC(C)=O)c2)c1	.	.	.	7.5	.	.
O=C(NC(=S)Nc1cccc(F)c1)c1cccc([N+](=O)[O-])c1	-51.4*	-10.6%	-0.5%	-9.2	18.8%	8.2%
CSc1cccc(CN2CCN(Cc3ccccc3)C(CCO)C2)c1 (stereo unspecified)	-53.6*	-6.8%	1.3%	-0.3	25.0%	4.2%
CCOC(=O)C1(CC2CC2)CCN(Cc2cn[nH]c2-c2cccc(F)c2)CC1	11.6	-0.6%	-1.9%	-3.0	0.4%	1.0%
CCOC(=O)c1c(C)[nH]c(C(=O)COC(=O)C2(C)CC2(Cl)Cl)c1C (stereo unspecified)	54.2	-3.9%	-1.4%	45.3*	-1.3%	-3.7%
COc1ccc(CCNC(=O)c2ccc3c(c2)N(Cc2ccc(F)cc2)C(=O)c2ccccc2S3(=O)=O)cc1OC	.	.	.	-18.1	.	.
Cc1[nH]c2ccccc2c1/C=N/Nc1ccc([N+](=O)[O-])cc1	?	1.4%	-1.5%	-16.0	8.3%	14.3%
COc1cc(/C=C2\SC(c3ccc(C)cc3)=NC2=O)cc(OC)c1O	-53.5*	-1.7%	-1.7%	4.7	-6.4%	?
CC1(C(=O)Nc2ccc3c(c2)OCO3)CCN1C(=O)Cc1cccs1 (stereo unspecified)	-101.5*	.	.	-28.0	.	.
CCCC(=O)NC1=C(Cl)C(=O)c2ccccc2C1=O	-67.7*	-0.2%	.	-28.0	2.1%	-3.9%
CNC(=O)C1CCC(Cn2c(=O)c3sccc3n(CC(=O)NCc3ccccc3)c2=O)CC1 (stereo unspecified)	.	.	.	0.2	.	.
Cn1cnnc1SCC(=O)Nc1ccc(Br)cc1F	6.0	-2.5%	-3.2%	32.4*	-5.6%	-3.8%
CC(C)N=c1scc(-c2ccco2)n1/N=C/c1ccc(O)c(O)c1	5.1	-8.1%	-3.4%	19.5	1.3%	-0.6%
O=C(c1ccco1)N1CCN(CCCCOc2ccc(F)cc2)CC1	2.0	-5.2%	-1.6%	66.4*	-16.3%	6.7%
SMILES	DRD3 antagonist	PTAP TSG101 blk	Mm-Cpn inhibitor	DRD3 agonist	Rango dissoc inh	Rango complex inh
CCC(C)NCCCOc1ccc(Cl)cc1C(C)(C)C (stereo unspecified)	-68.9*	-5.4%	0.2%	-11.2	1.6%	1.9%
Cc1ccc(OCCN2C(=O)C(=O)c3cc(C)ccc32)cc1	?	-4.4%	1.5%	-10.8	2.9%	3.1%
CC1(C(=O)NS(=O)(=O)c2ccccc2OC(F)(F)F)CCN1C(=O)c1ccccc1 (stereo unspecified)	50.5	.	.	6.7	.	.
C=CCN(CC=C)CCOc1cccc(Oc2ccccc2)c1	-50.3*	-0.6%	0.7%	-0.9	-3.2%	?
COc1ccc(-c2c(-c3ccsc3)oc(=O)c3cc(OC)c(OC)cc23)cn1	14.9	-8.8%	-1.2%	8.9	-17.2%	-2.3%
O=C1C(=O)c2ccccc2C(O)=C1c1ccccc1F	-72.5*	-7.6%	?	-41.0	1.5%	2.0%
CCN(CC)CCN(C(=O)/C=C/c1cccs1)c1nc2ccc(F)cc2s1	-70.8*	-0.2%	-2.6%	-17.9	1.6%	-1.5%
CCOc1ccc(-c2cc(C(=O)N3CCN(c4ccccn4)CC3)c3ccccc3n2)cc1	16.6	-1.9%	-0.4%	13.0	16.7%	0.8%
COc1ccccc1C(CNC(=O)COc1cc(C)ccc1Cl)N1CCCC1 (stereo unspecified)	2.0	-1.3%	0.4%	-13.5	0.6%	2.3%
CN1CCc2nc(SCCOc3ccccc3)c(C#N)cc2C1	-58.3*	-7.2%	-12.0%	-29.0	?	?
CCc1cccc(NC(=O)c2cc(S(=O)(=O)N3CCCCCC3)cn2C)c1	.	.	.	-1.0	.	.
Cc1cc2n(n1)CCC(=O)N2Cc1ccc(C(=O)Nc2ccc(Br)c(C)c2)cc1	.	.	.	9.9	.	.
Cc1ccc(NC(=O)c2ccc(NC(=O)N3CCSc4ncccc43)cc2)c(Cl)c1	.	.	.	7.2	.	.
CC(C)c1cc(-c2nc(-c3ccc(Cl)cc3)no2)n[nH]1	.	.	.	1.3	.	.
CCN(CC)S(=O)(=O)c1ccc(S(=O)(=O)Nc2ccc3c(c2)oc2ccccc23)cc1	-58.5*	-4.0%	0.5%	0.8	18.9%	-3.9%
CN(C)S(=O)(=O)c1ccc(S(=O)(=O)Nc2ccc3c(c2)oc2ccccc23)cc1	10.6	1.1%	-1.8%	11.4	-7.9%	1.1%
O=C(CCN1CCc2ccccc2C1)Nc1ccc2c(c1)OCO2	-67.1*	-0.4%	2.3%	-10.3	-0.4%	0.4%
CCc1ccc(S(=O)(=O)c2cnc3ccc(OC)cc3c2N2CCCC(C)C2)cc1 (stereo unspecified)	.	.	.	-14.4	.	.
O=C(Cc1ccc(F)cc1)N1CCC(CC2CC(c3ccc(Cl)cc3)=NO2)(C(=O)NCC2CCCCC2)CC1 (stereo unspecified)	6.4	-2.9%	0.0%	-33.4	0.1%	1.4%
O=C(c1ccccc1)N1CCN(Cc2ccccc2Br)CC1	-62.4*	-7.5%	0.4%	0.5	20.1%	-0.9%
COc1ccc(C(CNC(=O)C(CCSC)NC(=O)c2ccccc2Cl)N2CCCCC2)cc1 (stereo unspecified)	-59.1*	0.2%	-0.2%	-22.6	2.4%	0.6%
COc1cccc(-n2nc(C#N)c(Cl)cc2=O)c1	-87.0*	0.6%	-11.1%	-14.1	?	9.3%
Cc1cccc(NC2=C/C(=N/S(=O)(=O)c3cccs3)c3ccccc3C2=O)c1	-92.6*	-3.8%	1.4%	-14.5	-4.0%	-0.7%
